# A selection: hits, their analogues and other compounds. The true share with any hit is near 19%.
# TDP1 inh: blocks human tyrosyl-DNA phosphodiesterase 1. Q9NUW8. recombinant TDP1, AlphaScreen DNA substrate cleavage. Potency, µM (titrated, usually from 130 µM), actives largely listed as inhibitors. 350,000 compounds, 0.28% hits; also: nearly all actives have a fitted effect of over 40% in size
#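 E. coli-derived human Tdp1, 1 nM final. Cpd preinc 15 min RT; substrate 15 nM final, 5 min RT; AS bead mix 10 ug/ml final, 10 min RT. Signal loss = tyrosine-FITC cleavage. No-enzyme wells = max signal.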
# TDP1 cell noCPT: qHTS for Inhibitors of human tyrosyl-DNA phosphodiesterase 1 (TDP1): qHTS in cells in absence of CPT; DT40 Tdp1-/- hTDP1 cells, no CPT, ATP luminescence, 48 h; Potency, µM (doses to about 46.2 µM), usual class: inhibitors; 420,000 compounds, 15% hits; AID 686978, 2013; also: nearly all actives have a fitted effect of over 55% in size
#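 Seeded 400 DT40-hTDP1 cells/well (vehicle DMSO, no 20 nM CPT); pinned compounds; ≥48 hr at 37 °C; CellTiter-Glo luminescence as viability measure.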
# TDP1 cell CPT: DT40-hTDP1 cell growth loss with CPT; Potency, µM (highest dose often 46.2 µM), actives largely listed as inhibitors; AID 686979; 420,000 compounds, 12% hits; chicken DT40 Tdp1-/-;hTDP1 cells + 20 nM CPT, ATP luminescence, 48 h; also: nearly all actives have a fitted effect of over 55% in size
#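 Chicken DT40 Tdp1-/- cells complemented with human TDP1, 400 cells/well, exposed to compounds plus 20 nM camptothecin for at least 48 h at 37 C; viability read as ATP content by CellTiter-Glo luminescence.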
# VP16 counter: inhibits Gal4-VP16 luciferase reporter, ROR gamma counter-screen. Drosophila S2 Gal4-VP16 UAS-luciferase, luminescence, 20 h. Potency, µM (series often up to 53.6 µM), usual class: inhibitors. 310,000 compounds, 3.5% hits;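 also: Gal4-VP16 expression switched on by copper sulfate through the metallothionein promoter; nearly all actives have a fitted effect of over 50% in size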
# RORg inh: inhibitors of mouse ROR gamma transcriptional activity. Drosophila S2 Gal4-RORgamma UAS-luciferase reporter, 20 h. Potency, µM (series often up to 53.6 µM), most hits filed as inhibitors. 310,000 compounds, 5.4% hits; also: nearly all actives have a fitted effect of over 60% in size
# Target sequence (P51450 whole entry, looked up, the tested form may be a part): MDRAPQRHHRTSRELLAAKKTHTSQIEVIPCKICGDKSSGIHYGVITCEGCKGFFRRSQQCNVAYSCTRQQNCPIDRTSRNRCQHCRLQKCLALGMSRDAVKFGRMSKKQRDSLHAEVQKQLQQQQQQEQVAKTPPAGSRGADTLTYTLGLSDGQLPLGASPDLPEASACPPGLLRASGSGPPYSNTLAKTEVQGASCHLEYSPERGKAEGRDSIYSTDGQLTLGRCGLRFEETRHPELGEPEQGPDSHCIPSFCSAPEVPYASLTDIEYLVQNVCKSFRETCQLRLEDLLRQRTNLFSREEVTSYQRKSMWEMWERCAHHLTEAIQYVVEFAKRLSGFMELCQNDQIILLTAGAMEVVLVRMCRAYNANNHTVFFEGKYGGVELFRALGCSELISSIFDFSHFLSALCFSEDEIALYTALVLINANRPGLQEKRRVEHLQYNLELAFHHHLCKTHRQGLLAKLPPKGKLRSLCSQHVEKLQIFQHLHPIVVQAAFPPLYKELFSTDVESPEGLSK
#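 Read-out: Photinus luciferase luminescence; inhibitors lower reporter signal. Insect Schneider cells with Gal4-ROR gamma fusion under metallothionein promoter, UAS reporter; 700 uM final copper sulfate induction, 20 hr, ambient temperature.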
# Hits are given with their value; i = inactive; ? = inconclusive; nt = no result shown; [ ] = dose if it differs, or a comment. Calls follow the shape of the dose curve; as a rule, active = well fitted curve in the direction sought with a large enough effect; inconclusive = small, poorly fitted or top-dose-only effect, or another doubt; inactive = no such curve, though single readings can be large; an effect the other way counts as inactive or inconclusive.
SMILES,TDP1 inh,TDP1 cell noCPT,TDP1 cell CPT,VP16 counter,RORg inh
O=C(CCN1C(=O)S/C(=C\c2ccccc2)C1=O)NCCCn1ccnc1,i,?,?,i,i
O=C(Nc1cccc2[nH]ncc12)c1ccc(F)cc1,i,7.31µM,?,i,i
COc1ccc(CCNC(c2ccc(F)cc2)c2nnc(-c3ccccc3Cl)o2)cc1OC (stereo not given),i,?,?,nt,nt
Cc1ccccc1NS(=O)(=O)c1ccc(C)c(NS(C)(=O)=O)c1C,i,i,i,i,i
COc1ccc(-c2csc3ncn(-c4ccccc4OC)c(=O)c23)cc1OC,i,23µM,?,i[10 µM],i
CCOc1ccc(Cn2c(CNS(=O)(=O)c3ccc(Cl)s3)nc3cccnc32)cc1,i,?,18µM,nt,nt
COc1ccccc1-c1noc(-c2cc(OC)c(OC)c(OC)c2)n1,i,23µM,?,i,i
COC(=O)c1c(NC(=O)Cc2cccs2)sc2c1CCC(C)C2 (stereo not given),i,?,?,i,?
O=c1c2ccccc2nc(/C=C/c2cccnc2)n1CCc1ccccc1,nt,13µM,15µM,i,i
Cc1ccc(S(=O)(=O)NC(=O)N[C@@H](C)Cc2ccccc2)cc1,nt,i,i,nt,nt
CCC1ON(C(C)C)C2c3nc4ccccc4n3CC12 (stereo not given),i,i,i,i,i
COCCNc1ncnc2ccc(-c3cccc(NS(C)(=O)=O)c3)cc12,nt,?,?,i,?
COC(=O)C1=CN(c2ccc(OC)cc2)C(N)=C(C#N)C1c1cccc2ccccc12 (stereo not given),nt,5.2µM,5.8µM,nt,nt
Cc1cccc(Nc2nc(N)nc(N)c2N=O)c1,nt,21µM,26µM,nt,nt
COc1cc2c(C#N)c(N3CCCCC3)nc(N)c2c(N)n1,i,13µM,9.2µM,i,i
Cc1nn(CCCC(=O)Nc2cc(Oc3ccccc3)cc([N+](=O)[O-])c2)c(C)c1[N+](=O)[O-],i,?,?,?,2µM
C/C(=N\NC(=S)NC1CCCCC1)c1c(F)cccc1F,i,?,?,2.8µM,0.63µM
CN(C)C1=NC[C@H](Cc2ccccc2)N1CC1CCCCCC1,i,15µM,5.8µM,nt,nt
Cc1cc(-c2ccc(S(=O)(=O)N3CCN(C)CC3)s2)on1,i,i,i,i,i
COc1ccc(NC(=S)NC23CC4CC(CC(C4)C2)C3)cc1OC,i,?,?,3.5µM,1.3µM
COc1ccc(/C=N\Nc2ccccn2)c(OC)c1,nt,i,i,?,?
COc1ccc(/C=C2\C(=O)NCC(=O)N2Cc2ccccc2)cc1,i,21µM,15µM,i,i
COC(=O)C1CCN(C(=O)c2cc3ccccc3oc2=O)CC1,i,i,i,i,i
CC1(C)CC(=O)C=C(C#CC2(O)CCCCC2)C1,nt,5.17µM,7.31µM,nt,nt
Cc1cc(/C=N/NC(=O)C(O)(c2ccccc2)c2ccccc2)c(C)n1-c1ccc(C(=O)O)cc1,i,i,i,?,11.2µM
SMILES,TDP1 inh,TDP1 cell noCPT,TDP1 cell CPT,VP16 counter,RORg inh
COc1ccc(-n2nnnc2C(c2ccccc2OC(F)(F)F)N2CCN(C/C=C/c3ccccc3)CC2)cc1 (stereo not given),nt,16.4µM,23.1µM,nt,nt
COCCCNc1nc2nonc2nc1NCCSC,nt,i,i,i,i
Cc1ccc(C(=O)Nc2ccc(Cl)cn2)cc1,i,8.2µM,7.3µM,?,i
N#CC(C#N)=C1c2cc(S(=O)(=O)NCCO)ccc2-c2ccc(S(=O)(=O)NCCO)cc21,nt,?,13µM,?,i
COc1cc(C(=O)N2CCC2(C)C(=O)NC(C)C)cc(OC)c1OC (stereo not given),nt,i,i,nt,nt
Cc1ccc(NC(=O)Nc2nnc(N3CCCC3)s2)cc1,i,i,i,nt,nt
COCCNC(=S)N/N=C(\C)c1cccc(C(F)(F)F)c1,i,20.6µM,?,5.01µM,2.51µM
CN1CCCN=C1COC(=O)C(O)(c1ccccc1)C1CCCCC1 (stereo not given),i,?,?,i,i
Cc1ccc(-c2cc(C(=O)N/N=C/c3c[nH]c4ccccc34)n[nH]2)o1,i,?,?,i,?
COc1ccc(-c2oc3ccccc3c(=O)c2OC(C)=O)cc1,i,16µM,23µM,?,7.1µM
Cc1ccccc1OCC(=O)N(Cc1nc(-c2ccccc2)no1)C(C)C,i,?,?,i,i
C=CCn1c(=O)/c(=C\c2ccccn2)s/c1=C(/C#N)C(=O)NCC1CCCO1 (stereo not given),i,i,i,i,i
COc1ccc(NC(=O)CC2C(=O)N(c3ccccc3)C(=O)N2CCC2=CCCCC2)cc1 (stereo not given),i,?,?,nt,nt
CC(C)CCNC(=O)C12CN(Cc3ccccc3)CC1C(c1cccc([N+](=O)[O-])c1)=NO2 (stereo not given),i,?,i,i,i
CC(C)c1ccc(NC(=O)Nc2nnc([C@H]3C[C@H](O)[C@@H](CO)O3)s2)cc1,nt,i,i,nt,nt
Fc1ccc(F)c(CNc2ncnc3cc(Cl)ccc23)c1,nt,14.6µM,14.6µM,?,?
COC(=O)c1c(-c2ccccc2)csc1NC(=O)c1c(-c2ccccc2)noc1C,i,?,i,i,i
Cc1ccc(S(=O)(=O)N[C@H]2COC(=O)C/C=C\[C@@H](C)[C@H](NS(=O)(=O)c3ccc(C)cc3)COC(=O)C/C=C\[C@H]2C)cc1,i[21 µM],nt,nt,i[10 µM],i[10 µM]
O=C(Nc1nc(-c2ccccn2)cs1)c1cccc(-n2cnnn2)c1,nt,4.61µM,5.17µM,i,5.01µM
C/C(=N/Oc1nc(C)cc(C)n1)c1ccc(Br)cc1,i,?,i,?,?
CCN1CCN(c2ncc3c(n2)CCN(Cc2ccc(C)s2)C3)CC1,i,?,?,nt,nt
Cc1ccc(NC(=S)NC2CCN(Cc3ccccc3)CC2)cc1,i,?,?,?,13µM
COC(=O)CN1C(=O)C(C)(C)Oc2ccc(C(=O)NC3CCCC3)cc21,i,i,i,i,i
COc1cccc(NC(=O)c2ccc3nc(Cc4ccccc4)oc3c2)c1,i,16.4µM,16.4µM,nt,nt
CCC1CCc2sc(C(=O)N(C)CC(=O)Nc3ccc(OC)cc3)cc2C1 (stereo not given),i,20.6µM,?,nt,nt

# Source: PubChem
